Source: PubChem BioAssay (NCI)
About 83,000 compounds went through this panel and 20% of them were active in at least one assay; those are over-represented in the sample as a whole.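 How to read the values: 0–100, growth inhibition (40 = 60% inhibited); 0, no net growth; -100 to 0, cell death (-40 = 40% of starting cells died; -100 = all dead).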 Values without a mark were called inactive. The source made the active and inactive calls. How the source made its calls: active means growth percent below 10; inactive means the rest.

Tests used:
Assay in all cases: NCI-60 one-dose screen, 48 h (100 = growth as untreated, 0 = no growth, -100 = all killed)
Conditions in all cases: 10 µM unless noted
NCI-H23 lung = tested on: NCI-H23 lung
NCI-H226 lung = tested on: NCI-H226 lung
NCI-H322M lung = tested on: NCI-H322M lung
HOP-62 NSCLC = tested on: HOP-62 NSCLC
NCI-H460 lung = tested on: NCI-H460 lung
HOP-92 NSCLC = tested on: HOP-92 NSCLC
NCI-H522 lung = tested on: NCI-H522 lung
A549/ATCC NSCLC = tested on: A549/ATCC NSCLC
786-0 renal = tested on: 786-0 renal
COLO 205 colon = tested on: COLO 205 colon
DU-145 prostate = tested on: DU-145 prostate
K-562 leukemia = tested on: K-562 leukemia
MALME-3M melanoma = tested on: MALME-3M melanoma
MDA-MB-231 breast = tested on: MDA-MB-231 breast
RXF 393 renal = tested on: RXF 393 renal
SF-268 CNS = tested on: SF-268 CNS
SF-295 CNS = tested on: SF-295 CNS
SF-539 CNS = tested on: SF-539 CNS
UACC-257 melanoma = tested on: UACC-257 melanoma
M14 melanoma = tested on: M14 melanoma

Row | Structure (SMILES) | growth (NCI-H23 lung) | growth (NCI-H226 lung) | growth (NCI-H322M lung) | growth (HOP-62 NSCLC) | growth (NCI-H460 lung) | growth (HOP-92 NSCLC) | growth (NCI-H522 lung) | growth (A549/ATCC NSCLC) | growth (786-0 renal) | growth (COLO 205 colon) | growth (DU-145 prostate) | growth (K-562 leukemia) | growth (MALME-3M melanoma) | growth (MDA-MB-231 breast) | growth (RXF 393 renal) | growth (SF-268 CNS) | growth (SF-295 CNS) | growth (SF-539 CNS) | growth (UACC-257 melanoma) | growth (M14 melanoma)
1 | CC(=O)OC(C(=O)c1ccccc1)c1ccccc1 (stereo not given) | 111% | 98.9% | 99.8% | 103% | 101% | 58% | 90.6% | 106% | 100% | 107% | 111% | 96.5% | 95.8% | 107% | 103% | 107% | 108% | 114% | 107% | 104%
2 | Cn1cc(-c2ncnc3ccc(-c4cnc(Cl)c(NS(C)(=O)=O)c4)cc23)c2ccccc21 | 29.7% | 16.4% | 0.878% (active) | 16.2% | 8.88% (active) | -8.63% (active) | 17% | 6.57% (active) | 12% | 16.4% | 25.2% | 48.4% | -13.6% (active) | 27.9% | -26.7% (active) | 27.5% | -9.66% (active) | -11.1% (active) | 5.53% (active) | 9.65% (active)
3 | C[C@]12O[C@H](C[C@]1(O)CO)n1c3ccccc3c3c4c(c5c6ccccc6n2c5c31)CNC4=O | -58.3% (active) | -68.8% (active) | -32.1% (active) | -63% (active) | -61.3% (active) | -26.3% (active) | -56.2% (active) | -29.9% (active) | -87.5% (active) | -84.9% (active) | 3.57% (active) | 4.93% (active) | -85.3% (active) | -44.2% (active) | -90.2% (active) | -45.5% (active) | -83.8% (active) | -96.6% (active) | -77.2% (active) | -56.4% (active)
4 | COc1cc2nccc(Oc3ccc(NC(=O)Nc4cc(C)on4)c(Cl)c3)c2cc1OC | 28.8% | 23.1% | 32.9% | 18.4% | 14.5% | -55.9% (active) | 11.1% | 4.95% (active) | 16.1% | -25.4% (active) | 31.2% | 5.94% (active) | 20.4% | 10% | -28.9% (active) | 21.7% | 19% | -50.3% (active) | 19.6% | 7.27% (active)
5 | CN(C)C[C@@H]1CCn2cc(c3ccccc32)C2=C(C(=O)NC2=O)c2cn(c3ccccc23)CCO1 | -15.7% (active) | -12.5% (active) | 32.2% | -67.9% (active) | -70.6% (active) | 46.1% | -23.1% (active) | -12.4% (active) | -69.9% (active) | -53.8% (active) | 13.2% | -58.7% (active) | -70.5% (active) | -35.8% (active) | -72.9% (active) | 36.6% | 21% | -93.2% (active) | -20.1% (active) | 3.4% (active)
6 | CC(=O)O[C@]1(C)C[C@H](O)[C@]2(O)C=CO[C@H](O[C@@H]3O[C@H](CO)[C@@H](O)[C@H](O)[C@H]3O)[C@@H]21 | 99.3% | 96.7% | 101% | 95.2% | 110% | 129% | 95.4% | 105% | 93.2% | 108% | 102% | 97.3% | 97.5% | 98.5% | 109% | 94.3% | 90.9% | 97.5% | 109% | 98.6%
7 | C1=C\COCc2cc(ccc2OCCN2CCCC2)Nc2nccc(n2)-c2cccc(c2)COC/1 | -17.3% (active) | -64.9% (active) | -8.53% (active) | -18.1% (active) | -34.5% (active) | -0.764% (active) | -58.1% (active) | -17.3% (active) | 1.51% (active) | -82% (active) | 13.7% | 1.93% (active) | -79.3% (active) | -1.88% (active) | -74.8% (active) | -0.949% (active) | -33.8% (active) | -83.7% (active) | -75.1% (active) | -59.4% (active)
8 | O=C(O)c1ccc(Nc2ncc3c(n2)-c2ccc(Cl)cc2C(c2c(F)cccc2F)=NC3)cc1 | 64.9% | 51.7% | 89% | 37.7% | 39.5% | 54.4% | 29.9% | 30% | 63% | 2.8% (active) | 72.1% | 23.3% | 76.5% | 51.7% | 43.8% | 52.6% | 39.3% | 59.4% | 46.4% | 57.5%
9 | O=C1C=CC2(NN=C(c3ccccc3)N2c2ccccc2)c2cccc(O)c21 (stereo not given) | 9.65% (active) | 51.9% | 83.9% | 21.5% | 34.1% | 117% | 28.7% | 14.8% | 102% | 80.8% | 35.7% | 28.6% | 11.6% | 75.6% | 120% | 49.4% | 17.1% | 25.4% | 3.12% (active) | 8.81% (active)
10 | CN1CCC(COc2cnc(-c3cccc(Cn4nc(-c5cccc(C#N)c5)ccc4=O)c3)nc2)CC1 | 62.5% | 92.2% | 88.7% | 45.7% | 52.4% | 72.2% | 25.5% | 48.1% | 61.9% | -60.3% (active) | 77.8% | 3.04% (active) | 48.4% | 57.3% | 87.7% | 67.2% | 54.5% | 33.5% | -27.5% (active) | 39%
11 | COc1cc2cc(NCc3ccc(Cl)cc3)nc(C)c2cc1OC | 23.7% | 35.5% | 44.6% | 56.5% | 22.6% | 36.3% | 45.7% | 39.8% | 28.2% | 26.5% | 49% | 9.09% (active) | 88.3% | 42.1% | 48.5% | 43.7% | 34.4% | -14.9% (active) | 64.2% | 19.3%
12 | Cc1ccc(-n2nc(C(C)(C)C)cc2NC(=O)NCc2cc(F)ccc2Oc2ccc3c(cnn3CCO)c2)cc1 | 20.8% | 21.1% | 21.6% | 26.1% | 25.8% | 19.5% | 4.27% (active) | 19.4% | 29.1% | -13% (active) | 42.4% | 3.71% (active) | -6.23% (active) | 14.1% | -10.3% (active) | 34.8% | 26.9% | 21.7% | -11.2% (active) | 9.06% (active)
13 | O=C(Cn1ccnc1)Nc1ccc(-c2nc3ccccc3s2)cc1 | 57.4% | 66.6% | 98.3% | 83.8% | 79.8% | 75.8% | 74.7% | 70.3% | 78% | 80.8% | 81.1% | 39.6% | 81.8% | 80.1% | 102% | 81.1% | 65.5% | 81.3% | 67.6% | 94.4%
14 | COc1ccc(-c2ccc3c(N4CCOC[C@@H]4C)nc(N4CCOC[C@@H]4C)nc3n2)cc1CO | 20.3% | -9.74% (active) | -5.27% (active) | -12.9% (active) | 8.4% (active) | -21.1% (active) | 8.31% (active) | -12.6% (active) | 2.33% (active) | -14.1% (active) | 11.6% | 12.8% | -8.07% (active) | 13% | -27.5% (active) | 14.9% | -35% (active) | -39.2% (active) | -24.8% (active) | 6.2% (active)
15 | CCCNC(=O)c1cn2ncnc(Nc3cc(C(=O)NC4CC4)ccc3C)c2c1C | 24.6% | 42.1% | 47.5% | 81.1% | 66.8% | 74.6% | 79.1% | 63.3% | 99% | 88.9% | 103% | 85% | 3.42% (active) | 79.2% | 40% | 88% | 79.5% | 77.3% | 65.6% | 92.4%
